# Results reported in paper PMC7862700, “An all-to-all approach to the identification of sequence-specific readers for epigenetic DNA modifications on cytosine”.
# Tests used:
# Assay in all cases: DAPPL (digital affinity profiling via proximity ligation, sequencing); 10 mM Tris-HCl pH 7.5, 50 mM NaCl, 1 mM DTT, 4% glycerol, room temperature, 30 min; GST-TFs on glutathione beads, 16-mer random dsDNA library, 0.1% formaldehyde crosslink after washing; high values mean tight binding
# Conditions in all cases: protein: recombinant; tags: N-terminal GST; dsDNA, one strand shown
# ERF = target: T1, ERF (Homo sapiens, UniProt P50548 1-548)
# T1 sequence: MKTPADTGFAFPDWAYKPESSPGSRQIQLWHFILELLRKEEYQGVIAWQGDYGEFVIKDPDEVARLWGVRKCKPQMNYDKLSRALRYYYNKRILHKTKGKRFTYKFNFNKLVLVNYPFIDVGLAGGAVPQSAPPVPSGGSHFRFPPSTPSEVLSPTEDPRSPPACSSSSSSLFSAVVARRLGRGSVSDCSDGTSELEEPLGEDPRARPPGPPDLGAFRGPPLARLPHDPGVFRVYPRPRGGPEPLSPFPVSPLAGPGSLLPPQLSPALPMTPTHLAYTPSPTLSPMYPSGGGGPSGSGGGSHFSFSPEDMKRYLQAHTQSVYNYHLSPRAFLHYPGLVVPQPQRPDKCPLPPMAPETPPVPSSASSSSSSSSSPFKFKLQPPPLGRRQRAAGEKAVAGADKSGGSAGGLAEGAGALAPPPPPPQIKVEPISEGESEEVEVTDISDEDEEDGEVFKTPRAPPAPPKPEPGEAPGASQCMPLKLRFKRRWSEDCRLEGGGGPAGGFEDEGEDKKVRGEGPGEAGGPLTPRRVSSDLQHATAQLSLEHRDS
# How it was run: (§1)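 Binding signal is given per hexamer as its read frequency for a factor divided by its frequency in the tag-only sample. GST-fused human transcription factors were expressed in yeast, captured on glutathione beads, barcoded with DNA and pooled with that sample, then incubated with 200 nmole of a 16-mer random double-stranded DNA library in Tris/NaCl/DTT/glycerol buffer for 30 min at room temperature. The pools were then washed, crosslinked, proximity-ligated, amplified by PCR and sequenced on an Illumina NextSeq500.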
# ETV3L = target: T2, ETV3L (Homo sapiens, UniProt Q6ZN32 1-361)
# T2 sequence: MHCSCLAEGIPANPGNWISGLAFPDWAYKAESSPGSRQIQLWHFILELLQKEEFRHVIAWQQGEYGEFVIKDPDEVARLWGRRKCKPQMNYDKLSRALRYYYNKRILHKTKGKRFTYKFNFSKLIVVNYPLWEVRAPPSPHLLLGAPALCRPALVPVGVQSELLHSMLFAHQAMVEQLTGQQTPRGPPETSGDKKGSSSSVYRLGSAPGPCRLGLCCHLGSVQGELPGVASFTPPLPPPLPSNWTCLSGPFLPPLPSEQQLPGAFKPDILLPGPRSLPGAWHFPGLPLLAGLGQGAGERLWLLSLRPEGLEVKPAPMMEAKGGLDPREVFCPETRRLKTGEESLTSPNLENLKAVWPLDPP
# How it was run: as §1
# ETS2 = target: T3, ETS2 (Homo sapiens, UniProt P15036 1-469)
# T3 sequence: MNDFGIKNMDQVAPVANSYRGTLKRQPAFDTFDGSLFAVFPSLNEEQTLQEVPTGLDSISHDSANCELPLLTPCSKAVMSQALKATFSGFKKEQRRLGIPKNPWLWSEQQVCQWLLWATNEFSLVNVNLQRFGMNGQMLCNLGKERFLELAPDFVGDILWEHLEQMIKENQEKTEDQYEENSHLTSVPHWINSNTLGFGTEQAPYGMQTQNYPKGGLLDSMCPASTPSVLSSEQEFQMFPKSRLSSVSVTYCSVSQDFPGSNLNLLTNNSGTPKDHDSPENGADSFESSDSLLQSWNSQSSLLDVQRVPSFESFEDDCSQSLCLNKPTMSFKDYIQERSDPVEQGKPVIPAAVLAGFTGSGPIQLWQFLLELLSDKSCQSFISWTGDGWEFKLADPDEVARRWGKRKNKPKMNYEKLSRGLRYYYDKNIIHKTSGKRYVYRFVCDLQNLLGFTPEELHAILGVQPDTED
# How it was run: as §1
# SPDEF = target: T4, SPDEF (Homo sapiens, UniProt O95238 1-335)
# T4 sequence: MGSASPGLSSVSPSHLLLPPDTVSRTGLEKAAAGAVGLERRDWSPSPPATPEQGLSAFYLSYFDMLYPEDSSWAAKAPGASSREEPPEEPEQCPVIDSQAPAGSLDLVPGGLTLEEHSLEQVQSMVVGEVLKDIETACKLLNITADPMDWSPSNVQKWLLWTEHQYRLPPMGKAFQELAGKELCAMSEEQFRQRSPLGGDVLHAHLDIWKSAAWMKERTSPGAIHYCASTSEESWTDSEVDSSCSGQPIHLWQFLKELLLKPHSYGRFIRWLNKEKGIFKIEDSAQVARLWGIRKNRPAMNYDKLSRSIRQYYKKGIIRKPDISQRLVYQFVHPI
# How it was run: as §1
# ETV7 = target: T5, ETV7 (Homo sapiens, UniProt Q9Y603 1-341)
# T5 sequence: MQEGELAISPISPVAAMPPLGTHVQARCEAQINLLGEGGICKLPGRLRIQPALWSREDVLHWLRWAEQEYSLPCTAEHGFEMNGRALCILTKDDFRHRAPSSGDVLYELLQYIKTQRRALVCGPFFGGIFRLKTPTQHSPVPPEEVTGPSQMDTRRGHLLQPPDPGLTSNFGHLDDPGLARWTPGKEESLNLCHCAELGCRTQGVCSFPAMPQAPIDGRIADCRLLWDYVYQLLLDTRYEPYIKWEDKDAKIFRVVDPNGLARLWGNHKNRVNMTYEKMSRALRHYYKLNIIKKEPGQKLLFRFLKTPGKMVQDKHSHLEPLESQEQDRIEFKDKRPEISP
# How it was run: as §1
# ELF5 = target: T6, ELF5 (Homo sapiens, UniProt Q9UKW6-2 1-255)
# T6 sequence: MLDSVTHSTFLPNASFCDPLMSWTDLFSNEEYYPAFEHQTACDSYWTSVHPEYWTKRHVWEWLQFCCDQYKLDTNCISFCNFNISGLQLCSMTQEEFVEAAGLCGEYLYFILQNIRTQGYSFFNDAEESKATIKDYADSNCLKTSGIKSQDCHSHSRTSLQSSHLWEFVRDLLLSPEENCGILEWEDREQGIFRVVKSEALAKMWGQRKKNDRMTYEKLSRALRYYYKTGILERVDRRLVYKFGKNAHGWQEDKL
# How it was run: as §1
# ETV3 = target: T7, ETV3 (Homo sapiens, UniProt P41162-2 1-143)
# T7 sequence: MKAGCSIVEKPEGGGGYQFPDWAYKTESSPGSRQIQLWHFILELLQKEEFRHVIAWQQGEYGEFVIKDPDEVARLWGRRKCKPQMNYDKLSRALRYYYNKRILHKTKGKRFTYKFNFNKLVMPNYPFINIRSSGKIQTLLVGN
# How it was run: as §1
# ETV6 = ETV6 (Homo sapiens, UniProt P41212 1-452)
# ETV6, sequence (P41212 whole entry): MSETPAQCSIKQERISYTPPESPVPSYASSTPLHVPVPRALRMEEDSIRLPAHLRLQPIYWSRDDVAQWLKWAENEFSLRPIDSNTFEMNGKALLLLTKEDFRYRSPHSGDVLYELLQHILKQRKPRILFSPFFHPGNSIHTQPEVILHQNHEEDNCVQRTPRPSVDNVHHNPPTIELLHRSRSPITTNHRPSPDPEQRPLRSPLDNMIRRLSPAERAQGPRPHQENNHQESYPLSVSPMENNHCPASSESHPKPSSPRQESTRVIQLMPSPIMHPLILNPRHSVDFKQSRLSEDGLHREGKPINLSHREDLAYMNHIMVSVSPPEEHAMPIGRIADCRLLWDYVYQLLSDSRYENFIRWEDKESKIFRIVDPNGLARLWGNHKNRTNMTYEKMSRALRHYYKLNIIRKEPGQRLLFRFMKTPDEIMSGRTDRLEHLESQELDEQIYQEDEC
# How it was run: as §1
Sequence,binding signal (ERF),binding signal (ETV3L),binding signal (ETS2),binding signal (SPDEF),binding signal (ETV7),binding signal (ELF5),binding signal (ETV3),binding signal (ETV6)
TATACA,"1.34 fold enrichment (6-mer frequency, TF over GST control)","1.3 fold enrichment (6-mer frequency, TF over GST control)","1.37 fold enrichment (6-mer frequency, TF over GST control)","1.44 fold enrichment (6-mer frequency, TF over GST control)","1.35 fold enrichment (6-mer frequency, TF over GST control)","1.29 fold enrichment (6-mer frequency, TF over GST control)","1.31 fold enrichment (6-mer frequency, TF over GST control)","1.25 fold enrichment (6-mer frequency, TF over GST control)"
GTCTCA,"1.37 fold enrichment (6-mer frequency, TF over GST control)","1.3 fold enrichment (6-mer frequency, TF over GST control)","1.34 fold enrichment (6-mer frequency, TF over GST control)","1.29 fold enrichment (6-mer frequency, TF over GST control)","1.13 fold enrichment (6-mer frequency, TF over GST control)","1.3 fold enrichment (6-mer frequency, TF over GST control)","1.32 fold enrichment (6-mer frequency, TF over GST control)","1.16 fold enrichment (6-mer frequency, TF over GST control)"
TATTGA,"1.12 fold enrichment (6-mer frequency, TF over GST control)","1.22 fold enrichment (6-mer frequency, TF over GST control)","1.12 fold enrichment (6-mer frequency, TF over GST control)","1.17 fold enrichment (6-mer frequency, TF over GST control)","1.14 fold enrichment (6-mer frequency, TF over GST control)","1.11 fold enrichment (6-mer frequency, TF over GST control)","1.19 fold enrichment (6-mer frequency, TF over GST control)","1.16 fold enrichment (6-mer frequency, TF over GST control)"
TCCGAA,"1.36 fold enrichment (6-mer frequency, TF over GST control)","1.32 fold enrichment (6-mer frequency, TF over GST control)","1.23 fold enrichment (6-mer frequency, TF over GST control)","1.29 fold enrichment (6-mer frequency, TF over GST control)","1.25 fold enrichment (6-mer frequency, TF over GST control)","1.25 fold enrichment (6-mer frequency, TF over GST control)","1.15 fold enrichment (6-mer frequency, TF over GST control)","1.37 fold enrichment (6-mer frequency, TF over GST control)"
TATTAC,"1.22 fold enrichment (6-mer frequency, TF over GST control)","1.2 fold enrichment (6-mer frequency, TF over GST control)","1.18 fold enrichment (6-mer frequency, TF over GST control)","1.23 fold enrichment (6-mer frequency, TF over GST control)","1.16 fold enrichment (6-mer frequency, TF over GST control)","1.16 fold enrichment (6-mer frequency, TF over GST control)","1.24 fold enrichment (6-mer frequency, TF over GST control)","1.28 fold enrichment (6-mer frequency, TF over GST control)"
GCTACT,"1.52 fold enrichment (6-mer frequency, TF over GST control)","1.2 fold enrichment (6-mer frequency, TF over GST control)","1.39 fold enrichment (6-mer frequency, TF over GST control)","1.27 fold enrichment (6-mer frequency, TF over GST control)","1.33 fold enrichment (6-mer frequency, TF over GST control)","1.2 fold enrichment (6-mer frequency, TF over GST control)","1.19 fold enrichment (6-mer frequency, TF over GST control)","1.38 fold enrichment (6-mer frequency, TF over GST control)"
GCTTCA,"1.33 fold enrichment (6-mer frequency, TF over GST control)","1.35 fold enrichment (6-mer frequency, TF over GST control)","1.27 fold enrichment (6-mer frequency, TF over GST control)","1.31 fold enrichment (6-mer frequency, TF over GST control)","1.34 fold enrichment (6-mer frequency, TF over GST control)","1.28 fold enrichment (6-mer frequency, TF over GST control)","1.24 fold enrichment (6-mer frequency, TF over GST control)","1.33 fold enrichment (6-mer frequency, TF over GST control)"
CTGATA,"1.16 fold enrichment (6-mer frequency, TF over GST control)","1.21 fold enrichment (6-mer frequency, TF over GST control)","1.17 fold enrichment (6-mer frequency, TF over GST control)","1.15 fold enrichment (6-mer frequency, TF over GST control)","1.08 fold enrichment (6-mer frequency, TF over GST control)","1.2 fold enrichment (6-mer frequency, TF over GST control)","1.26 fold enrichment (6-mer frequency, TF over GST control)","1.06 fold enrichment (6-mer frequency, TF over GST control)"
